The sample as a whole holds a higher share of hits than the screen did.
TSHR antag – antagonists of human thyroid stimulating hormone receptor. P16473. TSHR-expressing cells, TSH-stimulated cAMP HTRF, 2 h; hits give low values. activity change, negative = inhibition, % at 11.5 µM. 330,000 compounds, 0.2% hits. AID 504810;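 active means activity change below a set negative limit, meaning inhibition stronger than a set level, cut at about -70% in these data; inconclusive means activity change between two set negative limits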; further: on the % scale 0 is the no-effect control and ±100 the full control effect
Target sequence (P16473 whole entry, looked up): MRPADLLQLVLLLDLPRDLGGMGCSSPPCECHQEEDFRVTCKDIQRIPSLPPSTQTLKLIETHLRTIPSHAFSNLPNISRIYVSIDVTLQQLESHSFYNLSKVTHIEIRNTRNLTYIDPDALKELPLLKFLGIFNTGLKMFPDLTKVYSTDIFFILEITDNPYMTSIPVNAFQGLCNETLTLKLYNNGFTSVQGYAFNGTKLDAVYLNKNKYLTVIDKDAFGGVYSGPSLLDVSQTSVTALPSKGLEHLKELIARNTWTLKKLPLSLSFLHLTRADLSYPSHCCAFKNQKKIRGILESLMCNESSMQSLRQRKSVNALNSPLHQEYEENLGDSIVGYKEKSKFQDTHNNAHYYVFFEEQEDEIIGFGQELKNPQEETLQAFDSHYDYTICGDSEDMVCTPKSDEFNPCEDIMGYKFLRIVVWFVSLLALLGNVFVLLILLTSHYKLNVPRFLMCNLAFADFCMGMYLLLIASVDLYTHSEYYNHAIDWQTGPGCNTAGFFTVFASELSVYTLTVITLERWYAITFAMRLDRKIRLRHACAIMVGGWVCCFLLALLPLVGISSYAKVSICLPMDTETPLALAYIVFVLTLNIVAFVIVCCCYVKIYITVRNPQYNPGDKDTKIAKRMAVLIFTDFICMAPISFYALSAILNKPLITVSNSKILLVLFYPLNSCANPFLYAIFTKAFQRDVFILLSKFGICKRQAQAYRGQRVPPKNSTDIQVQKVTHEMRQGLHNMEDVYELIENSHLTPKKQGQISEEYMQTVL
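Antagonism was scored as loss of TSH-driven cAMP in TSHR cells, stimulated with 4nM TSH (EC80) for 2 hours at 37 deg C and detected by homogeneous HTRF competition immunoassay.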
NPSR antag – blocks cAMP signaling of the human neuropeptide S receptor; AID 1461; 220,000 compounds, 1% hits; Q6W5P4; CHO-NPSR cells, cAMP TR-FRET, antagonist mode; Potency, µM (highest dose often 38.3 µM), without a hit: at the top dose activity change, negative = inhibition, usual class: inhibitors; further: potency means the concentration at half of the fitted maximal effect; on the % scale 0 is the no-effect control and ±100 the full control effect; nearly all actives have a fitted effect of over 50% in size
RXFP1 ag – activates the human relaxin receptor RXFP1; Q9HBX9; HEK293T-RXFP1 cAMP TR-FRET, 30 min; response scale: percent of porcine relaxin response, buffer zero; Potency, µM (top dose mostly 57.5 µM), for inactives: at the top dose activation, usual class: activators; 370,000 compounds, 0.3% hits; AID 2676; further: potency means the concentration at half of the fitted maximal effect; on the % scale 0 is the no-effect control and ±100 the full control effect; nearly all actives have a fitted effect of over 60% in size
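cAMP rise read by TR-FRET after 30 min, 37C compound exposure (up to 58 uM) in RXFP1-transfected HEK293 cells with Ro 20174 present. EC50 from Hill-equation fits, with 29 nM porcine relaxin as 100% and buffer as basal.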
PTHR1 ag – PTHR1 (human) receptor agonism. Q03431. HEK293 GP2 PTHR1 cells, GloSensor cAMP luminescence, 1 h. Potency, µM (series often up to 115 µM), for inactives: top-dose activation, hits mostly activators. 410,000 compounds, 0.075% hits. AID 743266; further: potency means the concentration at half of the fitted maximal effect; nearly all actives have a fitted effect of over 55% in size
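HEK-293-derived GP2 cells expressing PTHR1 and a GloSensor cAMP reporter, 3,000/well, plated overnight, given luciferin plus IBMX (each 0.5 mM as added) for 1 h at 37 °C, then compound for 1 h at 37 °C. Luminescence was read after 15 min at room temperature.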
RXFP1 antagonist – RXFP1 (human) relaxin receptor antagonism. AID 1259400. Q9HBX9. 350,000 compounds, 0.59% hits. activity change, negative = inhibition, % at 57.5 µM. HEK293-RXFP1, relaxin-stimulated cAMP HTRF, 30 min; hits give low values;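 active means activity change of -60% or lower, but not beyond a set lower limit; inconclusive means change between -60% and -40%, or beyond the set limit; inactive means change above -40%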; further: on the % scale 0 is the no-effect control and ±100 the full control effect
TCR activator – activators of T cell receptors. primary human leukocytes, anti-CD3, IL-2 HTRF, 48 h. Potency, µM (highest dose often 9.22 µM), inactives show at the highest dose activation of IL-2 secretion, hits mostly activators. 330,000 tested, under 10 active; further: % of control where 0% means no effect
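48 hr co-incubation of compounds, a-CD3 beads and primary human leukocytes; IL-2 quantified homogeneously by HTRF with anti-IL-2 K and d2 conjugates.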
* marks the source's active call; other numbers are inactive results; i = inactive; ? = inconclusive; . = no result given; [ ] = remark or other dose. Unless noted, the call rests on the fitted dose curve; in most records, active means well fitted curve in the direction sought with a large enough effect; inconclusive means small, poorly fitted or top-dose-only effect, or another doubt; inactive means no such curve, though single readings can be large; an effect the other way counts as inactive or inconclusive.

SMILES	TSHR antag	NPSR antag	RXFP1 ag	PTHR1 ag	RXFP1 antagonist	TCR activator
CS(=O)(=O)c1ncc(Cl)c(C(=O)Nc2ccc(N3CCOCC3)cc2)n1	-8	?	0%	-31%[57.5 µM]	-14	11%
COc1cc(OC)nc(O[C@H](C(=O)O)C(OC)(c2ccccc2)c2ccccc2)n1	.	.	.	.	-21	.
O=C1c2nc3cc(-c4ccccc4)[nH]n3c(=O)c2CN1Cc1ccccc1	0	-12%	-1%	i	-2	9%
CC(=O)N1c2ccc(S(=O)(=O)NCCC(=O)Nc3cccc(Cl)c3)cc2CC1C (centres undefined)	-126*	.	1%	-2%	14	3%
N#C/C(=N\Nc1cccc(C(F)(F)F)c1)C(=O)c1csc(-c2cccnc2)n1	-38	10µM*	6%	-94%	.	-1%
COc1cccc(CNC(=O)CCNS(=O)(=O)c2ccc3c(c2)CCCC(=O)N3)c1	.	.	5%	i	.	.
COc1ccc(NC(=O)/C(Cl)=C(/Cl)S(=O)(=O)Cc2ccc(C)cc2)cn1	-48	4µM*	0%	-24%	-71*	7%
CC(C)(C)c1ccc(C(=O)NC(=S)NCc2ccco2)cc1	-19	.	1%	-8%	-4	7%
CC(=O)Nc1cccc(NC(=O)c2cc([N+](=O)[O-])ccc2N2CCCCC2)c1	6	.	4%	-2%	-3	.
CC1=NNC(=O)/C1=C\c1cn(-c2ccccc2)nc1-c1ccccc1	-25	13µM*	-5%	-38%	-73*	-2%
O=C(COc1ccc(/C=N/NC(=O)c2cc3ccccc3o2)cc1Cl)Nc1ccccc1	-8	4µM*	5%	-4%	-6	1%
COc1cc2nc(N3CCCN(C)CC3)nc(NC3CCN(Cc4ccccc4)CC3)c2cc1OC	-19	.	.	.	.	.
CCOc1ccc(-n2cc(-c3ccc(OC)c(OC)c3)[nH]c2=S)cc1	2	3%	4%	-19%	-76*	3%
COc1ccc(C(=O)/C(=C\c2ccco2)N2C=CC=CC2=C(C#N)C#N)cc1	?	-26%[46.1 µM]	2%	-35%	-75*	1%
COc1ccccc1N1CCN(C(=O)CCCCCn2c(=S)[nH]c3cc4c(cc3c2=O)OCO4)CC1	.	.	.	-43%	-78*	.
Cc1ccccc1NC1=C/C(=N\S(=O)(=O)c2cccs2)c2ccccc2C1=O	-50	3.2µM*	2%	-15%[57.5 µM]	-3	5%
COc1ccc(-n2c(=S)[nH]c3cc(C(=O)NCc4cccnc4)ccc3c2=O)c(OC)c1	9	.	3%	i	-71*	3%
Nc1ccc(C(=O)N/N=C\c2ccc(OC(=O)c3ccccc3Cl)cc2)cc1	7	.	5%	-5%	7	.
CCC(C(=O)NCCc1ccccc1)n1nc(C)c2sc3ccccc3c2c1=O (centres undefined)	.	.	-1%	i	?	.
COc1ccc(OC(=O)N(CC(=O)O)Cc2ccc(OCCc3nc(-c4ccccc4)oc3C)cc2)cc1	.	.	.	.	7	.
CC(=O)N(c1onc(C)c1C)S(=O)(=O)c1ccc(N)cc1	.	.	.	.	-11	.
CC(C)c1cc(C(N)=O)c(NC(=O)c2cccc(COc3ccc(Cl)cc3)c2)s1	2	10µM*	1%	5%	-8	0%
CCOc1cccc(-c2c(C(=O)N/N=C(\C)c3ccncc3)nnn2-c2nonc2N)c1	-6	.	-3%	i	-62*	7%
COc1cc(/C=C(\C#N)C(=O)Nc2ccc(C(=O)O)cc2)ccc1OC(=O)c1cccc(F)c1	-3	.	0%	-14%	-83*	-5%
CC(=O)c1cc(-c2ccccc2)n(CC(=O)NCCc2ccc(C)cc2)c1C	.	.	6%	i	-16	.
SMILES	TSHR antag	NPSR antag	RXFP1 ag	PTHR1 ag	RXFP1 antagonist	TCR activator
CS(=O)(=O)c1ccc(N2CCN(c3ccccn3)CC2)c([N+](=O)[O-])c1	-114*	.	3%	i	-20	3%
CCOC(=O)N1CCC(n2c(=O)[nH]c3cc(Cl)ccc32)CC1	.	.	.	.	-20	.
COc1ccc(-n2c(=O)c3ccc(C(=O)NCc4ccc(C)cc4)cc3n(CC(=O)Nc3cccc(F)c3)c2=O)cc1	.	.	32µM*	i	.	.
Cc1cc(C)c(S(=O)(=O)NCC2CCC(C(=O)NCCc3ccccc3)CC2)c(C)c1 (centres undefined)	.	.	-2%	-33%	-10	.
CC(C)c1ccc(NC(=O)CSC2=Nc3ccccc3C3=NC(CC(=O)NC4CCCCC4)C(=O)N23)cc1 (centres undefined)	.	.	0%	14%	-40	.
Cc1cccc(CC(=O)NCCc2csc(-c3ccc(C(F)(F)F)cc3)n2)c1	.	.	2%	-23%	-37	.
O=C(Oc1ccc2c(c1)OCC2=O)c1ccc(Cl)cc1	-2	-18%	0%	-9%	-60*	-6%
C=CCNC(=S)Nc1sc2c(c1C(=O)OCC)CCN(C(=O)OCC)C2	.	-14%[46.1 µM]	11%	-8%[57.5 µM]	-80*	2%
CCOC(=O)Cc1csc(N/N=C/c2cccc([N+](=O)[O-])c2)n1	3	.	-1%	-36%	-1	-1%
CCCCOC(=O)C1=C(C)N(C)C(=O)NC1c1cc2c(cc1Br)OCO2 (centres undefined)	.	.	.	-15%	1	.
Cn1nnnc1SCCNCc1ccc(OCc2ccc(Cl)cc2)cc1	.	.	2%	-19%	.	.
CCOc1ccc(CCNC(=O)CSc2n[nH]c(-c3ccccc3)n2)cc1OCC	.	.	4%	-7%	-8	.
Cc1cc(/C=N/n2cnnc2)c(C)n1-c1ccc(OCc2ccc(Cl)cc2Cl)cc1	-41	?	0%	-9%	-21	0%
O=C(N/N=C/c1ccccc1)C(=O)N/N=C/c1ccccc1	-7	.	1%	-5%	-6	-2%
Cc1ccc(-n2nnc3c(=O)oc4ccccc4c32)cc1	-31	?	-2%	-6%[57.5 µM]	-89*	3%
O=C(CC1N=C2c3ccccc3N=C(SCc3ccccc3F)N2C1=O)NCCc1ccccc1 (centres undefined)	.	.	11%	-47%	-10	.
CCCSC1=C(C#N)C(c2cccs2)C(C(=O)Nc2ccccc2)=C(C)N1 (centres undefined)	-79*	-15%[46.1 µM]	0%	-11%[57.5 µM]	-2	0%[46.1 µM]
c1ccc(CC2CCN(C3=Nc4cccc5cccc3c45)CC2)cc1	8	10µM*	0%	i	-11	-1%
CCOc1ccc(N(CC(=O)NCc2ccc(F)cc2)C(=O)CCC(=O)Nc2nccs2)cc1	-95*	.	0%	i	2	3%

Screening results as filed in PubChem.
